The list is not random: actives were taken first. Their share in the collection is about 12%.
G9a block = blocks human histone lysine methyltransferase G9a. Q96KQ7. G9a H3K9 monomethylation, AlphaScreen, 2 h. Potency, µM (doses to about 102 µM), without a hit: top-dose activity, negative = inhibition, most hits filed as inhibitors. 8.8% of 350,000 active. AID 504332; also: % is scaled to controls: 0 for no effect and ±100 for the full control effect; nearly all actives have a fitted effect of over 75% in size
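G9a (20 nM) preincubated 15 min RT with compounds, then 500 nM biotinylated H3K9 peptide and 20 uM SAM added; 2 h RT reaction. Monomethyl-H3K9 product detected by AlphaScreen with anti-H3K9me1 antibody, streptavidin donor and anti-rabbit IgG acceptor beads.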
JMJD2A Tudor = blocks the human JMJD2A Tudor domain. O75164. AlphaScreen JMJD2A-Tudor / H3K4me3 peptide binding. Potency, µM (titrated, usually from 114 µM), without a hit: at the highest dose activity change, negative = inhibition, hits mostly inhibitors. 4.4% of 390,000 active. AID 504339; also: % is scaled to controls: 0 for no effect and ±100 for the full control effect; nearly all actives have a fitted effect of over 50% in size
Target sequence (O75164 whole entry, looked up, the tested form may be a part): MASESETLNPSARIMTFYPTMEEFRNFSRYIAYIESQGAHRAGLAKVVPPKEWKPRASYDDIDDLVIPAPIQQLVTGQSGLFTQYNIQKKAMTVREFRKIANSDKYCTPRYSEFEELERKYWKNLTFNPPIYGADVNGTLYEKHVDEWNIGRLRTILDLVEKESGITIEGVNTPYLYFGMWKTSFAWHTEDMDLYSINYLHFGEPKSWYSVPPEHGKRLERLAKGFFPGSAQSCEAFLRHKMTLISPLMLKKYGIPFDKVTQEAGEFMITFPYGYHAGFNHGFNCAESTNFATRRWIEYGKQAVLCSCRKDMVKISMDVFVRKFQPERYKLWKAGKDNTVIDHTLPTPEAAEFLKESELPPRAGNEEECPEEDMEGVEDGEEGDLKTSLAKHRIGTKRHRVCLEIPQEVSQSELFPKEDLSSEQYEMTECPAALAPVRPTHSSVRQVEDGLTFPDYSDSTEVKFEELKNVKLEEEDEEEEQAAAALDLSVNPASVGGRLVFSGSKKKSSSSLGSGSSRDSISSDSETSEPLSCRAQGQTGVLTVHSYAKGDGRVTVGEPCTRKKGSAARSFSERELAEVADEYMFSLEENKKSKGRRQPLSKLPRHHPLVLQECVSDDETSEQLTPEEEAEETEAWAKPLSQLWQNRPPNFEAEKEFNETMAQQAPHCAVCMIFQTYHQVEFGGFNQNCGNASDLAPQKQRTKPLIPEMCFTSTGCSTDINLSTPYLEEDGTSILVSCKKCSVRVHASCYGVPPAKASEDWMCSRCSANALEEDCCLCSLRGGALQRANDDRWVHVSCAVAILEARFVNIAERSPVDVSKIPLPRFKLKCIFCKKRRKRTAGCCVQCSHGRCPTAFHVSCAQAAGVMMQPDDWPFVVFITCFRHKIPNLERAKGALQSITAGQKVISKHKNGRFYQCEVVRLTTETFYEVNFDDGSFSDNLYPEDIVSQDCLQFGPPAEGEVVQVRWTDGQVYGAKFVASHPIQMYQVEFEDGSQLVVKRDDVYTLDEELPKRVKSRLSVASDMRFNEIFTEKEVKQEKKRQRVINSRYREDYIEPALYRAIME
Sfp inh = blocks B. subtilis Sfp PPTase activity | Q9F4F7 | Biochemical Sfp PPTase activity, qHTS | Potency, µM, for inactives: largest response in the series, negative = inhibition, most hits filed as inhibitors | 3.5% of 310,000 active | AID 1490;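 also: the enzyme is Sfp with the accession as filed and its product quenches rhodamine fluorescence; 0% = enzyme reaction without inhibitor and -100% = no enzyme wells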
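Fluorescence-quenching assay: 15 nM Sfp-PPTase preincubated 15 min at room temperature with compound, then 5 uM rhodamine-CoA and 12.5 uM BHQ-2-labelled YbbR peptide added. Fluorescence (ex 525/em 598 nm) read at start and after 30 min; difference gives rate.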
BAZ2B inh = blocks human BAZ2B. Q9UIF8. AlphaScreen BAZ2B-H3K14Ac peptide displacement. Potency, µM (highest dose often 114 µM), inactives show at the highest dose activity change, negative = inhibition, hits mostly inhibitors. 4.4% of 360,000 active. AID 504333; also: % is scaled to controls: 0 for no effect and ±100 for the full control effect; nearly all actives have a fitted effect of over 60% in size
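AlphaScreen luminescence quantifies BAZ2B engagement of H3K14Ac peptide; the protein and biotinylated peptide are both at 50 nM final, buffer PBS pH 7.4 with 0.01% Tween-20, all steps at room temperature.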
HP1b binding inh = blocks HP1-beta chromodomain binding to methylated histone tails; AID 540317; 0.56% of 390,000 active; Potency, µM (top dose mostly 114 µM), inactives show at the highest dose activity change, negative = inhibition, usual class: inhibitors; AlphaScreen HP1-beta / biotin-H3K9me3 peptide binding; also: nearly all actives have a fitted effect of over 70% in size
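Compound inhibition of the preformed complex between 50 nM HP1-beta and 50 nM biotinylated H3K9me3 peptide was read by AlphaScreen. Buffer was PBS pH 7.4 with 0.01% Tween-20. Incubations ran 30 min at room temperature, with 10 ug/mL donor/acceptor beads.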
Active calls of the source: *; ? = inconclusive; · = not tested or not shown; [ ] = another dose, or the depositor's remark. Calls follow the shape of the dose curve; as a rule, active = well fitted curve in the direction sought with a large enough effect; inconclusive = small, poorly fitted or top-dose-only effect, or another doubt; inactive = no such curve, though single readings can be large; an effect the other way counts as inactive or inconclusive. Potency is read from the fitted curve at half-maximal effect.

SMILES	G9a block	JMJD2A Tudor	Sfp inh	BAZ2B inh	HP1b binding inh
CCCCC(=O)Nc1cccc(NC(=O)c2cccc([N+](=O)[O-])c2)c1	-33.8%	-12.1%	3.2%	-25.3%	42.7%
CCCNC(=O)Cn1nc(-c2ccc(F)cc2)c2cnc3ccc(F)cc3c21	-2.1%[59 µM]	-17.0%	·	-34.8%	-1.4%
CC(C)c1ccc(NC(=O)c2cccc(Br)c2)cc1	27.8%[59 µM]	7.4%	13.3%	3.9%	53.3%
CC1CCc2c(C(=O)Nc3cccc(-c4nn[nH]n4)c3)csc2C1 (centres undefined)	50.1µM*	-26.3%	-13.0%	-27.7%	18.9%
O=C(CSc1ncccn1)N1CCCCCC1	·	0.0%	·	·	41.9%
COc1cc(OC)c2c(-c3ccccc3)cc(=O)oc2c1C(CC(=O)N1CCCC1)c1ccc(N(C)C)cc1 (centres undefined)	·	22.4µM*	-12.8%	·	?
CCCCn1c(N)c(N(CCOC)C(=O)C2CCN(S(=O)(=O)c3ccc(C)c(C)c3)CC2)c(=O)[nH]c1=O	50.1µM*	-17.9%	·	-4.5%	35.3%
C=CCNc1oc(-c2cccs2)nc1C#N	15.6%[2.33 µM]	-14.2%	8.4%	-35.7%	1.9%
Cc1ccc(/C=N/Nc2cn[nH]c(=O)n2)o1	24.6%	?	50.1µM*	39.8µM*	20.9%
COc1ccc(CN2CCNC(=O)C2CC(=O)NCc2cnn(C)c2)cc1OC (centres undefined)	50.1µM*	-15.9%	9.4%	-1.1%	83.9%
CCCN1CNc2c(c(=O)[nH]c(=S)n2CCc2ccc(OC)cc2)C1	·	-19.7%	·	·	26.1%
Cc1sc(NC(=O)/C=C/c2ccco2)c(C(=O)O)c1C	44.7µM*	-6.0%	-21.9%	?	8.7%
Cc1ccc2nc(Cl)c3cc(C(=O)N4CCCC(C)C4)sc3c2c1 (centres undefined)	35.1%[59 µM]	19.9%	·	1.7%	60.3%
COc1ccc(N2CCN(CC(=O)c3ccc(O)c(C)c3O)CC2)cc1	39.8µM*	?	3.9%	?	-6.5%[57 µM]
O=C(O)c1nc(NCCc2ccccc2)ncc1Cl	35.5µM*	?	7.7%	-17.7%	-8.8%
Cn1ncc(N=Cc2c(O)ccc3ccccc23)c1C(=O)Nc1cccc(Cl)c1	7.94µM*	?	?	50.1µM*	-7.8%
Cc1cnc(CNc2ncnc3ccc(-c4ccccc4C)cc23)cn1	-10.3%[0.501 µM]	·	-3.0%	·	·
Cc1ccccc1OCc1ccc(-c2nc(C#N)c(N3CCC(C(N)=O)CC3)o2)o1	10µM*	?	·	?	-5.4%
Cn1nc([N+](=O)[O-])c(C(C#N)c2ccccn2)c(Cl)c1=O (centres undefined)	11.2µM*	-27.5%	-5.0%	-36.2%	10.2%
Cc1cccc(C)c1OCc1cn(CC(=O)c2ccc(O)cc2)nn1	·	89.1µM*	·	·	15.3%
O=S(=O)(c1ccc(NC(=S)NC2CCCC2)cc1)N1CCCC1	·	-33.0%	-7.8%	-16.8%	-6.9%
COc1cc(C(=O)NCc2nc(-c3ccc(Cl)cc3)no2)cc(OC)c1OC	-5.4%[59 µM]	-17.7%	·	-3.3%	22.6%
CC(C)(C)c1ccc(CN2N=C(/C=C/c3ccccc3)CCC2=O)cc1	48.5%	9.8%	14.1%	6.3%	74.4%
CCOC(=O)C1CCCCN1Cc1cccc(F)c1 (centres undefined)	3.55µM*	22.4µM*	-27.9%	50.1µM*	?
CCC(C)NC(=O)CC1Oc2ccc(C)cc2NC1=O (centres undefined)	44.7µM*	-15.5%	?	4.9%	41.5%
SMILES	G9a block	JMJD2A Tudor	Sfp inh	BAZ2B inh	HP1b binding inh
COc1ccc(OCC(O)CN2CCCC2)cc1 (centres undefined)	·	79.4µM*	-17.2%	?	-22.3%
CC(C)CN(C(=O)COC(=O)c1cc2ccccc2cc1O)c1c(N)n(Cc2ccccc2)c(=O)[nH]c1=O	·	-24.1%	·	·	4.3%
O=C(NC(=S)Nc1cccnc1Cl)c1ccc(Cl)cc1	39.8µM*	-3.5%	?	-19.6%	-4.2%
O=C(NCC(c1ccco1)N1CCCC1)c1cc2ccccc2s1 (centres undefined)	-9.4%[12.7 µM]	-21.6%	·	1.8%	19.0%
COc1ccc(CCNC(=O)C2CCCN(c3nc4c(C)cc(C)cc4s3)C2)cc1OC (centres undefined)	1.9%[59 µM]	-20.7%	·	0.5%	12.2%
O=C(CN1CCCCC1)Nc1ccccc1NC(=O)CN1CCCCC1	-39.0%	15.7%[57.1 µM]	0.9%	5.3%	19.4%
Cc1cccc(Nc2ccc(S(=O)(=O)N3CCOCC3)cc2[N+](=O)[O-])c1	?	10µM*	·	?	?
CC(C)CC(=O)N1CCN(Cc2ccc(Cl)cc2)CC1	·	10µM*	-20.2%	?	?
C(=N\Nc1ccccn1)/c1cccnc1	4.3%[0.501 µM]	-8.6%	-22.7%	8.0%	35.9%
Cc1onc(-c2ccccc2Cl)c1C(=O)O/N=C(\N)c1ccccc1	47.4%	7.6%	11.7%	3.6%	37.2%
CCOC(=O)c1ccccc1NC1c2ccccc2C(=O)N1C1CCN(C(=O)OCC)CC1 (centres undefined)	39.8µM*	-18.8%	-6.8%	-25.5%	18.0%
COC(=O)C/C=C\[C@@H](C)[C@@H](/C=N\OC[C@@H](O)COCc1ccco1)OC	·	·	23.0%	·	·
Cc1nnc(C)n1/N=C/c1cc2ccccc2nc1Cl	4.0%	-0.4%	14.5%	-18.6%	20.4%
FC(F)(F)c1ccnc(NCc2ccc(Cl)cc2)n1	83.2%	63.4%	11.5%	60.8%	113.0%
COCCCNC(CC(=O)Nc1ccc(OC)cc1OC)C(=O)O (centres undefined)	?	10µM*	-19.3%	-8.2%	-18.7%
CN(CC(=O)Nc1ccc(N2CCOCC2)cc1)C(=O)CCc1ccccc1Cl	25.1µM*	-23.4%	·	?	-14.3%
COc1ccc2[nH]c(=O)cc(C(=O)O)c2c1	35.5µM*	?	9.1%	50.1µM*	-6.7%
CCCCCc1cc(=O)oc2c(C(CCN3CCCCC3)c3ccc(OC)cc3)c(OC)cc(OC)c12 (centres undefined)	2.0%[59 µM]	?	?	-24.6%	-13.1%
CN(C)CCCN=Cc1c(-c2ccccc2)[nH]n(-c2nc3ccccc3s2)c1=O	·	-21.1%	50.1µM*	?	6.7%
CCCCn1c(N)c(N(CCOC)C(=O)C2CCCN(C(=O)c3ccc(Cl)cc3)C2)c(=O)[nH]c1=O (centres undefined)	28.2µM*	-7.6%	·	-9.0%	35.0%
Cc1ccc(-c2nc3cccc(C)n3c2Nc2ccc3c(c2)OCO3)o1	17.8µM*	39.8µM*	·	28.2µM*	?
O=C(Nc1nc(-c2ccc(Cl)s2)cs1)c1ccccc1	2.3%[12.7 µM]	7.8%	12.7%	3.5%	35.3%
Cc1ccc(NC(=O)c2oc3ccc4c(c3c2C)C(=O)CC(C)(C)O4)c(C)c1	1.3%[59 µM]	-7.7%	·	-1.3%	19.7%
CCOc1ccccc1Nc1sc(C(=O)c2ccccc2)c(N)c1C(=O)Nc1ccccc1	11.2µM*	?	·	?	-4.5%
CN(c1ccccc1)S(=O)(=O)c1cc(C(=O)Nc2ccccc2N2CCOCC2)ccc1Cl	·	8.7%	·	·	60.0%

Screening results from PubChem.
